Test results: PubChem BioAssay AID1445 (SRMLSC, 2008)
About 910 (0.41%) of roughly 220,000 compounds were called active. This excerpt belongs to a sample that is enriched for actives. Measured potencies and affinities stand elsewhere. Values without a mark were called inactive.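 Rule for the calls: active = primary inhibition above the hit cutoff, then over 50% inhibition at one or more dose response concentrations (cut at about 23% in these data, passing the limit was not always enough); inconclusive = conflicting primary data, or primary hits not chosen for dose response; inactive = low primary inhibition, or under 50% at every dose.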

The molecules below were run against Aminopeptidase N (Plasmodium falciparum (isolate 3D7)) (UniProt O96935) (assay: malaria alanyl aminopeptidase activity blockers – biochemical, fluorogenic H-Leu-NHMec substrate, 1536-well (AID 1445;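 note: plate controls were DMSO full reaction for no effect and no enzyme background for full effect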)). Conditions: recombinant M1AAP, H-Leu-NHMec fluorogenic kinetic assay; at 30 µM, hits give high values unless noted.
Sequence of Aminopeptidase N (Plasmodium falciparum (isolate 3D7)) (O96935 whole entry, looked up): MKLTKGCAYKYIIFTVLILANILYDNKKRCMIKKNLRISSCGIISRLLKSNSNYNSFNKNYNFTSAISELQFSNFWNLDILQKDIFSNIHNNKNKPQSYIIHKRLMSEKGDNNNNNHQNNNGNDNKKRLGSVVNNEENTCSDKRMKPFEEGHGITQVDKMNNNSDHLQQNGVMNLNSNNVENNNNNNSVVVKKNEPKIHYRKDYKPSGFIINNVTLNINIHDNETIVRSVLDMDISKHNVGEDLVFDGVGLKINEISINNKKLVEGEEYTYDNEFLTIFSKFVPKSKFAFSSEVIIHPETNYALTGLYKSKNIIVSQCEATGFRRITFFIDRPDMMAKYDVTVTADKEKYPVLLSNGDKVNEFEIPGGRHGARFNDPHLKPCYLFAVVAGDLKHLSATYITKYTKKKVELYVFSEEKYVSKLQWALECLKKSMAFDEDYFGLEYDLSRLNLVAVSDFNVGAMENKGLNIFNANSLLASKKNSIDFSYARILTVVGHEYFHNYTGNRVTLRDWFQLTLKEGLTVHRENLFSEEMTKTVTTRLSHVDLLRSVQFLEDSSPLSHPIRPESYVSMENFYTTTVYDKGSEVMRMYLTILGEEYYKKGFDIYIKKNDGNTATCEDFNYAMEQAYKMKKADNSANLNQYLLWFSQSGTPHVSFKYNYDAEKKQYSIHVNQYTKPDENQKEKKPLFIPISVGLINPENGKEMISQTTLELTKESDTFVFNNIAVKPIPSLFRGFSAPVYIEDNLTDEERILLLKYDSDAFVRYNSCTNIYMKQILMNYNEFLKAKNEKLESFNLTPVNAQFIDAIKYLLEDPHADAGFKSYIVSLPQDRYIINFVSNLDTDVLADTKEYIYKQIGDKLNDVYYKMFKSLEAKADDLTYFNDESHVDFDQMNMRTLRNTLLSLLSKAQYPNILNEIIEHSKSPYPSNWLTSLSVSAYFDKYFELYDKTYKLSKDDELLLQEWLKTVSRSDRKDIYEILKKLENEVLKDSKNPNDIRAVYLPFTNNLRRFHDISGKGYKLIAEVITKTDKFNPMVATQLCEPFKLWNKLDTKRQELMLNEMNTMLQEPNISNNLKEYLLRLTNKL
`O=C(COC(=O)c1cccc(C(=O)OCC(=O)NCc2ccc(F)cc2)n1)NCc1ccc(F)cc1` showed an inhibition of 5.21%. With `Cc1ccc(OCC(=O)Nc2ccc(S(=O)(=O)Nc3ccccn3)cc2)cc1C` the inhibition was -0.21%. Work on `CCC(C)NC(=O)CN(C)S(=O)(=O)c1ccc2c(c1)c(=O)n(C)c(=O)n2C` (stereo not given) yielded an inhibition of -4.82%. `O=C1C(C2=NC(C(=O)O)C3C(=O)N(c4ccc(Cl)cc4)C(=O)C23)=C(O)c2ccccc21` (stereo not given) was tested, and the inhibition was 25.7% (active). With `CC(=O)Nn1cnc2c(c1=O)C1(CCCCC1)Cc1ccccc1-2` the inhibition was 4.35%. `CCOc1ccccc1-n1c(COc2ccccc2)nnc1SCC(N)=O` was tested, and the inhibition was 6.25%. For `O=C(O)c1cc(-c2ccc(/C=C3\NC(=O)N(c4ccccc4)C3=O)o2)ccc1Cl`, the inhibition was 18.7%. `Cc1ccccc1CS(=O)(=O)Cc1ccc(C(=O)NCc2ccccn2)o1` gave an inhibition of 11.9%. With `CC(=O)Nc1ccc(S(=O)(=O)Nc2nc3ccccc3nc2Nc2ccc(O)cc2)cc1` the inhibition was 29.4%. `O=C(CN1CCOCC1)Nc1c(-c2ccccc2)c2cc(Br)ccc2[nH]c1=O` was tested, and the inhibition was 28.2% (active). For `COC(=O)c1ccc(-n2nnnc2SC)cc1`, the inhibition was 26.3% (active). Molecule `Cc1noc(NS(=O)(=O)c2ccc(NC(=O)c3ccc(N4C(=O)c5ccccc5C4=O)cc3)cc2)c1C` has an inhibition of -1.13%. For `O=C(NC1CCN(C(=S)NCc2ccco2)CC1)C1CCCCC1`, the inhibition was 6.27%. In the case of `CCCCn1c(C)csc1=Nc1cccnc1`, the inhibition is reported as 4.71%. With `CCn1c(Cc2ccc(OC)cc2)nnc1SCC(=O)NC1CCCCC1` the inhibition was 5.01%. With `COc1ccc(C2CCCN2C(=S)Nc2ccccc2C)cc1OC` (stereo not given) the inhibition was -1.92%. In the case of `O=C(NN1C(=O)c2cc(Br)ccc2NC1c1cc(Br)cc(Br)c1O)c1ccncc1` (stereo not given), the inhibition is reported as 15.9%. `CCOc1ccc(-n2c(=O)[nH]cc(C(=O)N3CCc4ccccc43)c2=O)cc1` showed an inhibition of 1.21%. With `CCN(CC)S(=O)(=O)c1ccc(-c2nnc(SC)o2)cc1` the inhibition was -2.39%. `O=C(O)c1cc(-c2ccc(/C=N/Nc3ccc(Cl)cc3)o2)ccc1Cl` showed an inhibition of 16.9%. Work on `CCN(CC)c1ccc(/C=C2/C(=O)ON=C2C)cc1` yielded an inhibition of 15.8%. With `N#C/C(=C(/O)c1cccs1)c1nc2ccccc2[nH]1` the inhibition was 1.8%. Molecule `CC1C(=O)CC(c2ccccc2)N(C)C1c1ccccc1` (stereo not given) has an inhibition of -1.3%. For `Cc1ccc(C(=O)C(OC(=O)c2cnccn2)c2ccccc2)cc1` (stereo not given), the inhibition was 1.17%. `O=C(CN(c1ccccc1)S(=O)(=O)c1ccccc1)NCCSc1nc2ccccc2s1` gave an inhibition of 4.5%. Molecule `CCOc1ccc(/C=C2\SC(=S)N(Nc3ccccc3)C2=O)cc1OC` has an inhibition of 1.22%. `Cc1ccc(Cl)cc1N1CCN(C(CC(C)C)c2nnnn2CC2CCCO2)CC1` (stereo not given) showed an inhibition of -6.33%. Molecule `CC(C)C[C@H](NC(=O)c1nc[nH]c1C(=O)N[C@@H](CC(C)C)C(=O)OC(C)(C)C)C(=O)OC(C)(C)C` has an inhibition of -5.44%. `CCC1=NN2C(=N)/C(=C\c3cccn3-c3c(C)cccc3C)C(=O)N=C2S1` showed an inhibition of 13.2%. For `CC(=O)C1=C(O)C(=O)N(C2CCCCC2)C1c1ccccc1` (stereo not given), the inhibition was 10.2%. `Cc1nc(-c2cccc(S(=O)(=O)N3CC(C)OC(C)C3)c2)cs1` (stereo not given) showed an inhibition of -2.63%. For `O=C(Nc1ccc(F)cc1)c1ccccc1S(=O)(=O)c1ccccc1[N+](=O)[O-]`, the inhibition was 10.1%. In the case of `COCCNc1nnc(SCC(=O)Nc2cc(-c3ccccc3)nn2-c2ccccc2)s1`, the inhibition is reported as 8.39%. `COc1ccc(NS(=O)(=O)c2cc(NC(=O)c3ccccc3F)ccc2N2CCCC2)cc1` showed an inhibition of 3.17%. `COc1ccc(C2=NN(C(=O)CCC(=O)O)C(c3cccs3)C2)cc1` (stereo not given) gave an inhibition of 6.04%. In the case of `Cc1cccc(NC(=O)CCCN2C(=O)c3ccccc3C2=O)n1`, the inhibition is reported as -6.68%. `O=C(NCc1ccccc1F)C1CCN(C(=O)c2sccc2-n2cccc2)CC1` was tested, and the inhibition was 3.14%. `c1ccc(SCc2nc(-c3cccnc3)no2)cc1` showed an inhibition of 2.83%. Molecule `CC(C)(C)N/C=C(\C#N)S(=O)(=O)c1ccc(Br)cc1` has an inhibition of -2.81%. For `COc1cc(OC)c2c(-c3ccccc3)cc(=O)oc2c1C(CC(=O)N1CCN(c2ccccc2)CC1)c1ccc2c(c1)OCO2` (stereo not given), the inhibition was 5.15%. In the case of `C=CCn1c(=O)c2ccccc2n2c(SCC(=O)Nc3sc(C)c(CC)c3C(=O)OCC)nnc12`, the inhibition is reported as 1.54%. In the case of `CS(=O)(=O)N(CC(=O)Nc1ccccc1C(=O)N1CCOCC1)c1ccccc1`, the inhibition is reported as -1.24%. Molecule `CS(=O)(=O)N(CC(=O)Nc1ccccc1C(=O)N1CCCC1)c1ccc2c(c1)OCO2` has an inhibition of 4.85%. In the case of `CS(=O)(=O)N(CC(=O)Nc1ccccc1C(=O)N1CCOCC1)c1ccc2c(c1)OCO2`, the inhibition is reported as 24.9% (active). In the case of `Cc1cc(C(=O)CSc2nnc(C3COc4ccccc4O3)n2C)c(C)n1-c1ccc(F)cc1` (stereo not given), the inhibition is reported as 7.16%. `CCCOc1cccc(NC(=O)OC2CCN(C)CC2)c1` gave an inhibition of -1.59%. Molecule `Cc1ccc(C(=O)Nc2ncc(Cc3ccc(F)cc3)s2)o1` has an inhibition of 3.37%. `O=[N+]([O-])c1ccc(N/N=C\c2cccnc2)nc1` showed an inhibition of 6.43%. With `COc1ccc(C(=O)Nc2nc3nccc(-c4ccccc4)n3n2)cc1` the inhibition was 0.22%. For `CCOC(=O)c1c(NC(=O)CSc2ncnc3ccccc23)sc(C)c1C`, the inhibition was 1.43%. `COC(=O)c1c(NC(=O)CSc2ccccc2N)sc(C)c1C` was tested, and the inhibition was 2.47%. Molecule `O=c1[nH]c(/C(=N\O)c2ccccc2)no1` has an inhibition of 10.2%. For `Cc1nnc(SCc2ccc(Cl)cc2Cl)[nH]c1=O`, the inhibition was 4.54%. Work on `S=c1[nH]nc(-c2ccc(Br)cc2)n1Cc1ccco1` yielded an inhibition of 3.64%. `Cn1cccc1Cc1nnc(SCC(=O)NC2CCCCC2)n1-c1ccc(F)cc1` gave an inhibition of 6.82%. In the case of `COc1ccc2ccccc2c1C1CC(=O)N2CN(C3CCCCC3)CSC2=C1C#N` (stereo not given), the inhibition is reported as 28% (active). With `COc1ccc2ccccc2c1C1CC(=O)N2CN(C)CSC2=C1C#N` (stereo not given) the inhibition was 16%. Work on `CCOc1ccccc1N1CSC2=C(C#N)C(c3c(OC)ccc4ccccc34)CC(=O)N2C1` (stereo not given) yielded an inhibition of 18.2%. For `CCOc1ccccc1NC(=O)c1ccc(S(=O)(=O)N(C)C)cc1`, the inhibition was -1.64%. For `COCc1nnc(NS(=O)(=O)c2ccc([N+](=O)[O-])cc2)s1`, the inhibition was 2.64%. In the case of `CCCNc1ncccc1C(N)=O`, the inhibition is reported as -1.06%. With `CCOC(=O)Cc1nnc(NC(=O)C(CC)Sc2nnc3c4ccccc4n(C)c3n2)s1` (stereo not given) the inhibition was 23.4% (active). In the case of `c1ccc(Oc2cccc(NC3=NCCC3)c2)cc1`, the inhibition is reported as 29.3% (active). Work on `O=C(CSc1nnc(Cc2cc(=O)[nH]c(=O)[nH]2)n1-c1ccc(Cl)cc1)NCC1CCCO1` (stereo not given) yielded an inhibition of 0.41%. For `O=C(CCCn1ncn2c(cc3occc32)c1=O)N1CCc2ccccc2C1`, the inhibition was 2.44%. `COc1ccc(N2CCN(c3ccc(N4C(=O)CC(C)C4=O)cc3[N+](=O)[O-])CC2)cc1` (stereo not given) showed an inhibition of -8.33%. `CCCOC(=O)c1c(-c2ccc(C)cc2C)csc1NC(=O)C1C2CCC(O2)C1C(=O)O` (stereo not given) was tested, and the inhibition was -4.77%. Molecule `Cc1ccc(S(=O)(=O)NCC(=O)N(CC(=O)NCC2CCCO2)C2CCCC2)cc1` (stereo not given) has an inhibition of 4.45%. `COc1ccc(NS(=O)(=O)c2cccc(C(=O)N/N=C/c3ccc(O)cc3)c2)cc1` was tested, and the inhibition was 7.62%. Molecule `COc1ccc([N+](=O)[O-])cc1/C=N/NC(=O)/C(=C\c1cccs1)NC(=O)c1ccccc1` has an inhibition of 4.13%. `O=c1[nH]c2sc3c(c2c2nncn12)CCCC3` gave an inhibition of 2.29%. `CCN(CC)S(=O)(=O)c1ccc(-c2nnc(SCC(=O)N3CCOCC3)o2)cc1` gave an inhibition of -1.63%. For `CC(C)Cn1c(CN2C(=O)c3ccccc3C2=O)nc2ccccc2c1=O`, the inhibition was -3.16%. With `Cc1ccsc1C1NC(=O)c2c(sc3c2CCN(C)C3)N1` (stereo not given) the inhibition was 25.9% (active). With `c1ccc(Nc2nc(N3CCCCC3)nc(N3CCCCC3)n2)cc1` the inhibition was 2.1%. `COCC(=O)N(Cc1cc2cc(OC)ccc2[nH]c1=O)c1ccccc1` showed an inhibition of 7%. Molecule `CCOC(=O)c1c(NC(=O)CSc2nnc(-c3ccccc3)n2CC)sc(C(C)=O)c1C` has an inhibition of 5.61%. `COc1ccccc1NC(=O)C1=C(C)NC(=O)NC1c1ccccc1F` (stereo not given) showed an inhibition of 5.11%. For `CC(/C=N/Nc1nc(N2CCCCC2)nc(N2CCCCC2)n1)=C\c1ccccc1`, the inhibition was 5.4%. `CC1CCc2nc3ccc(S(=O)(=O)N4CCC(C(=O)N5CCCCCC5)CC4)cc3c(C(=O)O)c2C1` (stereo not given) showed an inhibition of 13.6%. For `COCCNC(=O)c1cc2oc3ccccc3c2n1C`, the inhibition was 15%. With `O=C(Nc1ccc(Cl)cc1)c1ccc(-n2cccn2)c([N+](=O)[O-])c1` the inhibition was 0.77%. `O=C(Nc1ccc(S(=O)(=O)NCc2ccco2)cc1)c1ccncc1` showed an inhibition of 6.85%. Molecule `Cc1cc(C)cc(NC(=O)CCN2CC(C)OC(C)C2)c1` (stereo not given) has an inhibition of 0.2%. Molecule `CC(C)(C)NC(=O)Cn1nnc(-c2ccc(S(C)(=O)=O)cc2)n1` has an inhibition of 9.97%. Molecule `Cc1ccc(NC(=O)Nc2ccc(F)cc2F)c(OC(F)F)c1` has an inhibition of -3.74%. In the case of `O=C(O)c1ccc(-c2ncc[nH]2)cc1`, the inhibition is reported as 2.64%. `CC(=O)Nc1c(S(=O)(=O)c2ccccc2)c2nc3ccccc3nc2n1Cc1ccccc1` was tested, and the inhibition was 22.9%. With `Cc1ccc(-c2cc(C(=O)O)n[nH]2)o1` the inhibition was 5.31%. `COC(=O)c1ccccc1NC(=O)CSc1nc2cccnc2n1C` showed an inhibition of -3.92%.
